For some of these results: Potency and affinity values are given separately. The source made the active and inactive calls. Entries that show only a call come without a potency. No rule for the calls is given here.
Target: Plasmodium falciparum protein kinase 6 (PK6, PF3D7_1337100) (UniProt Q8IDW1)
Test: PfPK6 kinase inhibitors, biochemical, TCAMS library (AID 1159586)
Details: recombinant PfPK6, Kinase-Glo ATP depletion luminescence

Chain of Plasmodium falciparum protein kinase 6 (PK6, PF3D7_1337100) (Q8IDW1 1-305): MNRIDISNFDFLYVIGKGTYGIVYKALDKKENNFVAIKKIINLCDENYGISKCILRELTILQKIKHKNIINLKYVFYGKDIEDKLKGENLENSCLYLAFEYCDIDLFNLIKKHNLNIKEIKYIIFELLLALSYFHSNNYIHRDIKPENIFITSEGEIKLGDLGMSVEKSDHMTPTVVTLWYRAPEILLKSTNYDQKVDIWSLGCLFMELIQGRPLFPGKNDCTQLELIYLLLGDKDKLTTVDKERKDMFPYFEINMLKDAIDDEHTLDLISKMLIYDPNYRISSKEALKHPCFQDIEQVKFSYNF

| SMILES | outcome |
| --- | --- |
| O=C(/C=C/c1c(Cl)cccc1Cl)NC1CCC(CN2[C@@H]3CC[C@H]2CC(c2c[nH]c4ccccc24)C3)CC1 (stereo partly specified) | inactive |
| N#Cc1ccc(N(CC(=O)NCCc2ccccc2)CC2CC2)c2ccccc12 | inactive |
| CC(Cc1ccc(-c2nc3ccccc3[nH]2)cc1)NCC(O)c1cccc(C(F)(F)F)c1 (stereo unspecified) | inactive |
| O=C(/C=C/C=C/c1ccccc1)NC1CCC(CN2CCC(c3c[nH]c4ccccc34)CC2)CC1 (stereo unspecified) | inactive |
| CN(c1cc(NC(=O)c2ccc(F)cc2)ccn1)C1CCN(Cc2ccc(C#N)cc2)CC1 | inactive |
| COc1cc(NCCCNC(=O)c2cn(Cc3ccccc3)c3ccccc23)nc2ccccc12 | inactive |

Target: Protein kinase 7 (PK7), Plasmodium falciparum 3D7 (PF3D7_0213400) (UniProt Q7YTF7)
Test: inhibition of Plasmodium PK7 catalytic activity – biochemical, TCAMS antimalarial set, Kinase-Glo luminescence (AID 1159587)
Details: recombinant PfPK7, Kinase-Glo ATP depletion luminescence

Chain of Protein kinase 7 (PK7), Plasmodium falciparum 3D7 (PF3D7_0213400) (Q7YTF7 1-343): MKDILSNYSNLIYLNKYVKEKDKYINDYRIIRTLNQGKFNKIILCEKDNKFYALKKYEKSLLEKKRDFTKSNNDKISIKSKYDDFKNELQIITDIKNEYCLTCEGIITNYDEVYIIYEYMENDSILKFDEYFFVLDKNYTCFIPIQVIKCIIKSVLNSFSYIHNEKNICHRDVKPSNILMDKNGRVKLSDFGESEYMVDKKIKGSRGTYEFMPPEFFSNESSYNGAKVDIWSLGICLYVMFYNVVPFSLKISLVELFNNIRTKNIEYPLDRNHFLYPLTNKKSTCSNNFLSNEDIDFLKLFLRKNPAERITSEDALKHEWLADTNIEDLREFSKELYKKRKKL

| SMILES | outcome |
| --- | --- |
| CCCCC/C=C/C(=O)NC1CCC(CN2CCC(c3c[nH]c4ccccc34)CC2)CC1 (stereo unspecified) | inactive |
| COc1ccc(O)c(CN2CCN(c3cc(C)ccc3C)CC2)c1 | inactive |
| CC[C@H]1CN2CC[C@H]1C[C@@H]2[C@@H](O)c1cc(Cl)nc2ccc(OC)cc12 | inactive |
| CC(Cc1ccc(Sc2ccccc2)cc1)NCC(O)c1cccc(C(F)(F)F)c1 (stereo unspecified) | inactive |
| CC(C)CCNC(=O)c1cc(C(=O)c2cc(F)ccc2O)cn(CCC(C)C)c1=O | inactive |
| O=C(/C=C/c1ccc(Cl)c(Cl)c1)N1CCC(CN2CCC(c3c[nH]c4ccc(O)cc34)CC2)CC1 | inactive |
| Oc1ccc2[nH]cc(C3=CCN(CCc4ccccc4)CC3)c2c1 | inactive |
| C/C=C1\CN2CC[C@H]1C[C@H]2[C@H](O)c1ccnc2ccc(O)cc12 | inactive |
| CC[C@H]1CN2CC[C@@H]1C[C@H]2[C@H](O)c1cc(N2CCC(N3CCCCC3)CC2)nc2ccc(OC)cc12 | inactive |
| S=C(NCC1CCCCC1)NC1CCC(CN2CCC(c3c[nH]c4ccccc34)CC2)CC1 (stereo unspecified) | inactive |
| COc1cc(C=CC(=O)N2CCC(CN3CCC(c4c[nH]c5ccccc45)CC3)CC2)ccc1O | inactive |
| CCOc1ccc2nccc([C@@H](O)[C@@H]3C[C@@H]4CCN3C[C@@H]4CC)c2c1 | inactive |
| CC1(CCCCN2CC=C(c3c[nH]c4ccccc34)CC2)C(=O)Nc2ccccc21 (stereo unspecified) | inactive |
| CN1CC=C(c2c[nH]c3ccc(OC(=O)c4ccccc4)cc23)C1 | inactive |
| Cc1[nH]c2c(C)cc(NS(C)(=O)=O)cc2c1C1CCN(CC2CCN(C(=O)/C=C/c3ccc(Cl)c(Cl)c3)CC2)CC1 | inactive |
| COC(=O)c1ccc(CC(C)NCC(O)c2cccc(Cl)c2Cl)cc1 (stereo unspecified) | inactive |
| Oc1ccc(CN2CCN(CCOC(c3ccc(F)cc3)c3ccc(F)cc3)CC2)cc1Cl | inactive |
| COC(=O)c1ccc(CC(C)NCC(O)c2ccc(F)c(Cl)c2)cc1 (stereo unspecified) | inactive |
| O=C(C=Cc1ccccc1Br)NC1CCC(CN2CCC(c3c[nH]c4ccccc34)CC2)CC1 (stereo unspecified) | inactive |
| CC[C@H]1CN2CC[C@H]1C[C@H]2[C@H](O)c1cc(Cl)nc2ccc(OC)cc12 | inactive |

| SMILES | outcome |
| --- | --- |
| CC(=O)C1(c2ccccc2)CCN(CCC2(c3ccc(Cl)c(Cl)c3)CN(C(=O)Nc3cccc(C(F)(F)F)c3)CCO2)CC1 (stereo unspecified) | inactive |
| Cc1[nH]c2ccccc2c1C1=CCN(CCCCC23CCCc4cccc(c42)NC3=O)CC1 (stereo unspecified) | inactive |
| Oc1ccc2[nH]cc(C3=CCN(Cc4ccccc4)CC3)c2c1 | inactive |
| CN1CC=C(c2c[nH]c3ccc(Sc4ccccc4)cc23)CC1 | inactive |
| OC(CNC1CCCCCC1)c1ccc(Cl)c(Cl)c1 (stereo unspecified) | inactive |
| CC[C@H]1CN2CC[C@H]1C[C@H]2[C@H](O)c1cc(-c2cccc(F)c2)nc2ccc(OC)cc12 | inactive |
| COC(=O)c1ccc(CC(C)NCC(O)c2cccc(C(F)(F)F)c2)c(Cl)c1 (stereo unspecified) | inactive |
| Cc1ccc(CC(C)NCC(O)c2cccc(Br)c2)cc1 (stereo unspecified) | inactive |
| COc1ccc2[nH]cc(C3C[C@H]4CC[C@@H](C3)N4CCC3CCN(C(=O)/C=C/c4ccc(Cl)c(Cl)c4)CC3)c2c1 (stereo partly specified) | inactive |
| CCOC(C(=O)OCC1CCCN1C(C)C)(c1ccccc1)c1ccccc1 (stereo unspecified) | inactive |
| CN(C)c1cccc(NC(=O)NC2N=C(c3ccccc3)c3ccccc3N(CC(=O)N(C)c3ccccc3)C2=O)c1 (stereo unspecified) | inactive |
| CC(=O)Nc1ccc2[nH]cc(C3CCN(CC4CCC(NC(=O)/C=C/c5ccc(Cl)c(Cl)c5)CC4)CC3)c2c1 (stereo unspecified) | inactive |
| O=C(Cc1cc(=O)oc2cc(O)ccc12)NC1CCC(CN2CCC(c3c[nH]c4ccccc34)CC2)CC1 (stereo unspecified) | inactive |
| COc1ccc(CN2CCN(CCOC(c3ccccc3)c3ccccc3)CC2)c(O)c1 | inactive |
| O=C(/C=C/c1c(Cl)cccc1Cl)NC1CCC(CN2[C@@H]3CC[C@H]2CC(c2c[nH]c4ccccc24)C3)CC1 (stereo partly specified) | inactive |
| N#Cc1ccc(N(CC(=O)NCCc2ccccc2)CC2CC2)c2ccccc12 | inactive |
| CC(Cc1ccc(-c2nc3ccccc3[nH]2)cc1)NCC(O)c1cccc(C(F)(F)F)c1 (stereo unspecified) | inactive |
| O=C(/C=C/C=C/c1ccccc1)NC1CCC(CN2CCC(c3c[nH]c4ccccc34)CC2)CC1 (stereo unspecified) | inactive |
| CN(c1cc(NC(=O)c2ccc(F)cc2)ccn1)C1CCN(Cc2ccc(C#N)cc2)CC1 | inactive |
| COc1cc(NCCCNC(=O)c2cn(Cc3ccccc3)c3ccccc23)nc2ccccc12 | inactive |

— PubChem BioAssay
